The record followed here is PubChem BioAssay.

The term inhibition denotes how much of the control response was suppressed.

Unmarked numbers belong to inactive results. How the calls were made is not given here.

This assay deals with Pantothenate synthetase (Mycobacterium tuberculosis (strain ATCC 25618 / H37Rv)) (UniProt P9WIL5). The experiment in a line: Recombinant Mtb pantothenate synthetase (PanC) inhibitors, coupled enzyme, confirmatory (AID 375).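 Further: 0% = full reaction with vehicle and 100% = no enzyme background.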 Particulars: coupled enzyme assay; at 10 µM, active compounds read high.
Chain of Pantothenate synthetase (Mycobacterium tuberculosis (strain ATCC 25618 / H37Rv)) (P9WIL5 whole entry, looked up): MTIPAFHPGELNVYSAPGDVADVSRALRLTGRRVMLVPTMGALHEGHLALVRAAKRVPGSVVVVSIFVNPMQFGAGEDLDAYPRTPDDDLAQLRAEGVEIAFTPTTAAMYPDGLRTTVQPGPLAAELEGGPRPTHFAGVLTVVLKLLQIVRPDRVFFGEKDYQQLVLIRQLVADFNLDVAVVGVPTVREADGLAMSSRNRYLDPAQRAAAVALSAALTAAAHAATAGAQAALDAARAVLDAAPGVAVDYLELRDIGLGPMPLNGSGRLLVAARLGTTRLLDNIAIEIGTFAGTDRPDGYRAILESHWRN
Turning to `COc1cc2c(cc1OC)-c1nnc(-c3cccs3)n1C(C)(C)C2`, the inhibition is 0%.

For the compound `O=C(NCCC1=CCCCC1)C1CCN(S(=O)(=O)c2cnc[nH]2)CC1`, the inhibition is 2%.

Consider `COc1cccc(C2CC(c3c(Cl)cccc3Cl)n3nc(N)nc3N2)c1` (stereo not drawn), for which the inhibition was 0%.

Consider `Cc1cc(C)nc(SCc2nnc(SCc3ccccc3Cl)o2)n1`, for which the inhibition is 0%.

In the case of `CN(C(=O)c1ccccn1)c1nnc(-c2cccnc2)s1`, the inhibition is 6%.

As to `CC1CCN(CCC(=O)Nc2ccc(Br)cc2)CC1`, the inhibition was 0%.

For the compound `N#CCCN1CCN(S(=O)(=O)c2ccc(S(=O)(=O)NC3CCCCC3)cc2)CC1`, the inhibition is 0%.

Turning to `CCCS(=O)(=O)N1CCN(C(=O)c2cccs2)CC1`, the inhibition was 0%.

`Cc1ccc(C)c(-n2nnnc2SCC(=O)NCCC2=CCCCC2)c1`: the inhibition is 3%.

For the compound `COc1ccccc1OCc1ccc(C(=O)N2CCN(C(=O)c3ccco3)CC2)cc1`, the inhibition is 1%.

For the compound `Cc1ccccc1NC(=O)Cc1nnc(SCC(=O)N2CCN(c3ccccc3)CC2)n1C`, the inhibition was 4%.

`CCCCOC(=O)Nc1nccs1`: the inhibition is 9%.

For `CS(=O)(=O)N1CCC(C(=O)NCCC2=CCCCC2)CC1`, the inhibition was 6%.

As for `CSc1ccccc1NC(=O)c1noc2c1CCC2`, the inhibition was 0%.

For `Cn1c(=O)c2c(nc(SCC(=O)NCc3ccc4c(c3)OCO4)n2Cc2ccccc2)n(C)c1=O`, the inhibition was 0%.

As to `Cc1ccc(O)c(-c2cc3ccccc3[nH]2)c1`, the inhibition is 0%.

As for `CCN1CCN(c2nc(C)nc3c2sc(=S)n3C)CC1`, the inhibition is 0%.

`COC(=O)c1cc2ccsc2n1Cc1nc(-c2ccc(OC)cc2)oc1C`: the inhibition is 9%.
